Source: ChEMBL document CHEMBL1157539, “Thousands of chemical starting points for antimalarial lead identification” (Nature, 2010)

Experiments:
Assay type in all cases: functional
[1] = system: Plasmodium falciparum; test: GSK_TCMDC: Inhibition of Plasmodium falciparum 3D7 in whole red blood cells, using parasite LDH activity as an index of growth. Test compounds present at 2uM
[2] = system: Plasmodium falciparum; test: GSK_TCMDC: Inhibition of Plasmodium falciparum Dd2 in whole red blood cells, using parasite LDH activity as an index of growth. Test compounds present at 2uM
[3] = system: HepG2; test: GSK_TCMDC: Percent inhibition of human HepG2 cell line. Test compounds present at 10uM.

COc1cccc(-c2nn(C)c3sc(C(=O)Nc4cccnc4)cc23)c1 showed an Inhibition [1] of 86%, an Inhibition [2] of 34% and an Inhibition [3] of 1%.

In the case of CNCc1cccc2nc(-c3ccc(Cc4cc(Cl)ccc4OCC(C)C)o3)[nH]c12.Cl, the Inhibition [1] is reported as 97%, the Inhibition [2] is reported as 23% and the Inhibition [3] is reported as 20%.

N=C(N)NN=CC(=O)Nc1ccc(Cl)c(Cl)c1 was tested, and the Inhibition [1] was 97%, the Inhibition [2] was 0% and the Inhibition [3] was 0%.

COc1ccccc1CCNc1nc(C)cc(N[C@@H](Cc2ccccc2)C(=O)NCc2cccs2)n1.O=C(O)C(F)(F)F was tested, and the Inhibition [1] was 100%, the Inhibition [2] was 73% and the Inhibition [3] was 18%.

O=C(/C=C/c1ccc(Cl)c(Cl)c1)NCCCCCN1CCCN(C(=O)Nc2cccc(C(F)(F)F)c2)CC1 showed an Inhibition [1] of 96%, an Inhibition [2] of 0% and an Inhibition [3] of 45%.

In the case of Cc1cccc(CC(=N)NCCCCCCNC(=N)Cc2cccc(C)c2)c1.Cl, the Inhibition [1] is reported as 97%, the Inhibition [2] is reported as 97% and the Inhibition [3] is reported as 12%.

CC(C)CCn1c(Sc2ccc([N+](=O)[O-])cc2C(F)(F)F)nnc1-c1ccccc1Cl was tested, and the Inhibition [1] was 99%, the Inhibition [2] was 43% and the Inhibition [3] was 0%.

With O=C(Nc1cccc(CN2CCN(C(=O)c3ccccc3)CC2)c1)c1ccco1.O=C(O)C(F)(F)F the Inhibition [1] was 95%, the Inhibition [2] was 42% and the Inhibition [3] was 6%.

COc1cc2nc(N3CCC(CNC(=O)c4ccc(-c5ccc(C(=O)N(C)C)cc5)cc4)CC3)nc(N)c2cc1OC showed an Inhibition [1] of 100%, an Inhibition [2] of 89% and an Inhibition [3] of 20%.

For Cn1cncc1C(=O)Nc1ccc(-c2cccc(-c3nc4cc(F)ccc4[nH]3)c2)cc1, the Inhibition [1] was 100%, the Inhibition [2] was 23% and the Inhibition [3] was 5%.

With CC(C)C[C@H](NC(=O)c1ccc(OCCN2CCOCC2)cc1)C(=O)N[C@H](/C=N/N1CCNC1=O)CCc1ccccc1 the Inhibition [1] was 89%, the Inhibition [2] was 94% and the Inhibition [3] was 1%.

With Cc1cccc(CNc2nc(C)cc(N[C@@H](CC(C)C)C(=O)NCCOc3ccccc3)n2)c1.O=C(O)C(F)(F)F the Inhibition [1] was 93%, the Inhibition [2] was 35% and the Inhibition [3] was 15%.

With Cc1ccc(Oc2c(-c3ccccc3CN3CCCC3CN(C)C)cnn(C)c2=O)cn1.O=C(O)C(F)(F)F (stereo not drawn) the Inhibition [1] was 88%, the Inhibition [2] was 9% and the Inhibition [3] was 0%.

C=CCc1cc(Br)ccc1OCCCOc1c(N)nc(N)nc1N.Cl showed an Inhibition [1] of 92%, an Inhibition [2] of 0% and an Inhibition [3] of 47%.

For COc1ccc(-c2cnc(N)c(-c3nc4cc(Br)ccc4[nH]3)c2)cc1.O=C(O)C(F)(F)F, the Inhibition [1] was 100%, the Inhibition [2] was 3% and the Inhibition [3] was 42%.

Compound FC(F)(F)c1ccc2[nH]ccc(=NN=Cc3ccccc3Cl)c2c1 has an Inhibition [1] of 100%, an Inhibition [2] of 83% and an Inhibition [3] of 0%.

With OC(CNc1ccnc(Nc2cccc(Cl)c2)n1)c1ccc(C(F)(F)F)cc1 (stereo not drawn) the Inhibition [1] was 100%, the Inhibition [2] was 61% and the Inhibition [3] was 13%.

Work on O=C(Nc1cccc([N+](=O)[O-])c1)Nc1ccc(Cl)c(C(F)(F)F)c1 yielded an Inhibition [1] of 96%, an Inhibition [2] of 87% and an Inhibition [3] of 15%.

Work on CC(C)C(=O)NC(c1cccs1)c1cc(Cl)c2cccnc2c1O (stereo not drawn) yielded an Inhibition [1] of 91%, an Inhibition [2] of 91% and an Inhibition [3] of 23%.

Compound Cl.NCC(=O)Nc1cccc(Nc2nccc(-c3c(-c4cccc(NC(=O)c5ccccc5)c4)nn4ccccc34)n2)c1 has an Inhibition [1] of 96%, an Inhibition [2] of 87% and an Inhibition [3] of 45%.

Cl.N=C(N)Nc1nccc(NCc2ccccc2)n1 was tested, and the Inhibition [1] was 88%, the Inhibition [2] was 48% and the Inhibition [3] was 95%.

Compound Cl.N#Cc1cccc(-c2cccc(C(=O)NC3CCC(CCN4CCc5ccc(C#N)cc5CC4)CC3)c2)c1 (stereo not drawn) has an Inhibition [1] of 99%, an Inhibition [2] of 57% and an Inhibition [3] of 31%.

COc1ccc2nccc([C@@H](O)CN3CCC(NCCOc4cc(C(F)(F)F)ccc4F)CC3)c2c1.O=C(O)C(=O)O was tested, and the Inhibition [1] was 100%, the Inhibition [2] was 83% and the Inhibition [3] was 13%.

COCC(=O)Nc1nc2ccccc2[nH]1 showed an Inhibition [1] of 98%, an Inhibition [2] of 1% and an Inhibition [3] of 0%.

CN(Cc1ccc(NC(=O)NC2CCN(C(=O)/C=C/c3ccc(Cl)c(Cl)c3)CC2)cc1)C1CCOCC1 gave an Inhibition [1] of 96%, an Inhibition [2] of 14% and an Inhibition [3] of 9%.

With CCCNC(=O)c1cncc(-c2cccc(CNC3Cc4ccccc4C3)c2)c1.O=C(O)C(F)(F)F the Inhibition [1] was 100%, the Inhibition [2] was 2% and the Inhibition [3] was 0%.

Work on CCc1ccc(N2C(=O)C3C(Cc4ccc(OC(C)(C)C)cc4)NC4(C(=O)N(Cc5ccccc5)c5ccc(F)cc54)C3C2=O)cc1 (stereo not drawn) yielded an Inhibition [1] of 96%, an Inhibition [2] of 49% and an Inhibition [3] of 9%.

Work on O=C(CCn1cncn1)N1CCCC(c2[nH]c3ccccc3c2-c2ccncc2)C1 (stereo not drawn) yielded an Inhibition [1] of 97%, an Inhibition [2] of 79% and an Inhibition [3] of 1%.

Compound COc1cccc(CNC(=O)c2cccc(-c3ccc(CN4CCC(N5CCCC5)CC4)cc3)n2)c1.O=C(O)C(F)(F)F has an Inhibition [1] of 100%, an Inhibition [2] of 76% and an Inhibition [3] of 16%.

Work on Cc1cc(N(C)CCN(C)C)nc(Nc2ccc(Cl)cc2)n1 yielded an Inhibition [1] of 92%, an Inhibition [2] of 14% and an Inhibition [3] of 0%.

Compound CN1CCC(N2CCN(Cc3cccc(-c4ccc(-c5nc6cc(F)ccc6[nH]5)cc4)c3)CC2)CC1.O=C(O)C(F)(F)F has an Inhibition [1] of 100%, an Inhibition [2] of 100% and an Inhibition [3] of 92%.
